# Gli-Sufu antag = Gli-Sufu pathway antagonists, primary screen, luciferase luminescence, Sufu-KO-LIGHT cells, uHTS. actives 0.74% (n = 340,000). inhibition, % at 5 µM. Sufu-KO-LIGHT fibroblasts, Gli luciferase reporter luminescence;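 active means inhibition above about 55%, limit read from the data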;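 further: 0% = DMSO-treated cells and 100% = wells with medium but no cells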
# NR2F2 inh = NR2F2 transcriptional activity inhibitors, primary screen, cell-based, luciferase reporter, HEK293T, luminescence; COUP transcription factor 2 (Homo sapiens), P24468; HEK293T NGFI-A luciferase reporter; inhibition, % at 8.6 µM; actives 0.7% (n = 370,000); AID 686940, 2013;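 active means inhibition above a per-plate cutoff, mean inhibition of test wells between control levels plus 3 SD, cut at about 38% in these data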;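 further: cells cotransfected with COUP-TFII expression vector driving the NGFI-A reporter; 0% = median of COUP-TF2 test wells and 100% = reporter-only cells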
# Target sequence (P24468 whole entry, looked up): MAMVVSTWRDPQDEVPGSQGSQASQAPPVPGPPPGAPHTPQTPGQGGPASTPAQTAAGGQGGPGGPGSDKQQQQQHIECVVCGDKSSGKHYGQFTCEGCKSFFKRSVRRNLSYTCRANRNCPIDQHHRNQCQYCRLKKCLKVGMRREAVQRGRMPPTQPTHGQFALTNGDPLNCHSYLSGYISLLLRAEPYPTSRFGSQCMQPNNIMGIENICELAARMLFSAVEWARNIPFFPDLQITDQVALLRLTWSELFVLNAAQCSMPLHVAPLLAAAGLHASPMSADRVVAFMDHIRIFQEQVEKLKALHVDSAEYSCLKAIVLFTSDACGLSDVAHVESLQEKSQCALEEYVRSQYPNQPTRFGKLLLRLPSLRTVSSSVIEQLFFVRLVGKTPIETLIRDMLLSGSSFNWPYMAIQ
# SMARCA2 activ = SMARCA2 (BRM) function activators, primary screen, cell-based, luminescence, high throughput. actives 1% (n = 370,000). activation, % at 9.1 µM. MG213 cells, MMTV-luciferase reporter, dexamethasone, overnight; in the data active means activation above about 7.8%;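 further: 0% = vehicle wells and 100% = reference activator wells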
# H9c2 protect = cardioprotection against H2O2-induced cell death, primary screen, uHTS, H9c2 cells, ATPLite luminescence; actives 0.63% (n = 360,000); protection from H2O2 cell death, % at 20 µM; H9c2 cardiomyocytes, H2O2 injury protection, 2 h;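 active means compounds giving at least 50% protection of heart cells from peroxide-induced death in the single-dose screen, raw or plate-pattern-corrected value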;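 further: 0% = DMSO wells with peroxide and 100% = DMSO wells without peroxide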
# FXN GAA850 act = FXN promoter activators, primary screen, cell-based, luciferase luminescence, HEK293 lucGAA850 | HEK293 lucGAA850 FXN promoter luciferase reporter, 24 h; percent of 10 µM SAHA response | activation, % at 6 µM | actives 0.56% (n = 360,000);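 active means activation above the average of all compounds screened plus 3 SD, cutoff fixed separately per campaign, cut at about 7.5% in these data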;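 further: 0% = DMSO wells and 100% = 10 µM SAHA wells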
# GalR3 antag = GalR3 antagonists in HEK293 cells, primary screen, cell-based, fluorescence readout; Galanin receptor type 3 (Homo sapiens), O60755; HEK293 GalR3-CNG cAMP membrane potential fluorescence; galR3 body fused to GalR1 C-terminus; inhibition, % at 3 µM; actives 0.44% (n = 360,000); AID 651719, 2012;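 active means inhibition above the screen-wide average plus 3 SD, cut at about 13% in these data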;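 further: forskolin and galanin both at EC90 stimulate the cells; cAMP rise reported by CNG channel membrane potential dye signal; 0% = forskolin plus galanin with DMSO and 100% = forskolin alone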
# VP16 Luc counter = Gal4-VP16 luciferase reporter inhibitors, counter-screen for COUP-TFII antagonist project, cell-based, luminescence, HEK293. inhibition, % at 8.5 µM. shares compounds with NR2F2 inh. actives 25% (n = 2,500); in the data active means inhibition above about 13%
# COUP-TFII conf = NR2F2 transcriptional activity inhibitors, confirmation, cell-based, luciferase reporter, HEK293, triplicate | HEK293 NGFI-A luciferase reporter, luminescence | inhibition, % at 8.5 µM | shares compounds with NR2F2 inh | actives 45% (n = 2,500);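 active means mean inhibition over three repeats above a set limit taken from the earlier primary screen, cut at about 38% in these data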;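 further: 100% = cells given the luciferase reporter alone without the COUP-TF2 vector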
# The depositor's hits bear a star; x = not tested or not shown; ! = not confirmed by another sample. Compounds with a hit are over-represented: about 3.4% of the library has one in this group of screens.
SMILES,Gli-Sufu antag,NR2F2 inh,SMARCA2 activ,H9c2 protect,FXN GAA850 act,GalR3 antag,VP16 Luc counter,COUP-TFII conf
COc1ccc(OC)c(NC(=O)CCC(=O)Oc2ccc(C)cc2)c1,-1.8,38.9*,2.8,-2.4,0.1,-8.5,-5.8,0.4
CCN(CC)S(=O)(=O)c1cccc(-n2c(O)c(C=Nc3ccccc3C(=O)O)c3ccccc3c2=O)c1,-5.6,46.5*,-2.0,19.6,-11.1,-7.5,-30.0,41.5*
COc1cccc(C(=O)NCC2(c3ccccc3)CCCC2)c1OC,13.8,44.9*,0.1,6.9,-2.9,-0.2,-8.2,16.8
COc1ccc(-n2c(C)c([N+](=O)[O-])c3ccc(O)c(CN(C)C)c32)cc1,8.5,41.4*,-1.0,21.0,-9.1,-6.0,28.9*,33.3
Cc1nc(Nc2ccc(C(=O)O)cc2)nc(Nc2ccc(C(=O)O)cc2)c1[N+](=O)[O-],-1.4,-0.3,-3.6,3.1,-0.9,-5.6,x,x
CC(=O)N1CCN(C(=S)NC(=O)c2ccc(S(=O)(=O)N3CCOCC3)cc2)CC1,6.0,21.7,2.2,3.0,1.1,5.3,x,x
COc1ccc([N+](=O)[O-])cc1NC(=O)C(C)c1ccccc1 (centres undefined),-0.9,9.8,1.0,1.7,-0.1,-1.5,x,x
CCCC[C@@H]1CCCO[C@@](C(=O)NCc2ccc(C)o2)(C(F)(F)F)C1,2.0,5.2,1.7,8.3,2.2,0.7,x,x
COc1ccc(CN(C)C(=O)/C=C/c2ccc(S(=O)(=O)N3CCCCCC3)cc2)cc1,24.1,38.4*,-2.8,-12.4,-0.4,-9.0,10.3,27.4
CCCn1nnc(NC(=O)c2ccccc2Cl)n1,-17.1,-16.3,2.7,2.3,2.5,-0.9,x,x
Clc1cccc(CNc2nc(-c3ccccn3)nnc2-c2ccccc2)c1,x,38.4*,x,x,x,x,0.5,-33.8
C(C#CCCCCCCCCC[n+]1ccccc1)#CCCCCCCCCC[n+]1ccccc1,87.2*,64.9*,-13.1,-19.5,-8.7,x,16.1*,36.2
CCC1CCCCN1C(=O)n1ncc(C(O)(c2ccccc2)c2ccccc2)n1 (centres undefined),x,49.9*,x,x,x,x,-4.2,42.7*!
O=C(NCc1cccc(Cl)c1)c1cccc(OC2CCN(C(=O)C3CC3)CC2)c1,11.7,56.2*,-6.5,-5.0,-2.3,-0.9,-4.3,31.6
O=C(Nc1ccc(OCc2ccccc2Cl)cc1)c1cccnc1,21.8,38.0*,-8.8,-7.6,-9.9,-9.9,-4.2,11.1
O=C(c1ccco1)N1CCCC(c2nc(-c3ccc(S(=O)(=O)NCc4ccccc4)cc3)no2)C1 (centres undefined),16.6,51.1*,-4.5,-8.6,-2.4,-8.8,-3.8,20.8
COc1cccc(NC(=O)Nc2nc(-c3ccc(OC)c(OC)c3)cs2)c1,33.4,73.1*,-7.4,-2.8,-13.8,-9.3,72.2*,100.4*
CCOc1ccc(S(=O)(=O)Nc2cnc3ccccc3c2)cc1,32.1,43.1*,-4.6,-19.4,-0.8,-8.9,-2.7,29.8
NNC(=O)COc1cccc2cccnc12,4.5,9.0,-1.7,8.2,-0.8,-7.3,x,x
CC(=O)c1c(C(C)=O)c(C)n(Cc2ccc(Cl)cc2)c1C,4.3,42.8*,-4.6,-0.1,1.8,-3.2,6.0,18.1
COC(=O)[C@]12C[C@H](CC(=O)NCc3cccc(C(F)(F)F)c3)C(=O)N(Cc3ccc(Cl)cc3Cl)C1=C[C@H](C1CCCC1)O[C@@H]2C,x,-5.4,-3.2,x,x,x,x,x
CC1CCN(c2nc(/C=C/c3ccccc3)nc3ccccc23)CC1,-4.3,3.3,-1.5,-19.5,1.7,-1.8,x,x

# Source: PubChem BioAssay
